Results reported in PubChem BioAssay.
The source made the active and inactive calls.

Experiments:
[1] = anti-His antibody binders, primary screen, artefact control for SMM control protein annotation, biochemical, small-molecule microarray, 635 nm fluorescence (AID 1128); conditions: anti-His Alexa647 antibody binding, higher = more signal;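 note: score merges feature fluorescence with signal-to-noise for each printed compound spot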
[2] = test system: Human papillomavirus type 1a E7 protein (residues 1-88); test: HPV1a E7 small-molecule binders, primary screen, biochemical, small-molecule microarray, residues 1-88, 635 nm (AID 1129); conditions: small-molecule microarray binding, fluorescence 635 nm; higher = more signal
[3] = molecular target: Focal adhesion kinase 1 (Homo sapiens) (UniProt Q05397); test: small-molecule microarray binders of FAK, primary screen, biochemical, 635/667 nm fluorescence, BSA, DTT (AID 1130); conditions: PTK2 binding, 635 nm fluorescence, higher = more signal;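 note: composite of spot emission at 667 nm and signal to noise over triplicate slides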
[4] = test system: Fibrinogen (Alexa647-labelled); test: fibrinogen binders on compound microarrays, profiling panel, artefact control for SMM control-protein annotation, biochemical, small-molecule microarray, 635/667 nm fluorescence (AID 1131); conditions: fibrinogen-A647 binding fluorescence, higher = more signal;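 note: z-score merges 667 nm fluorescence with per-spot signal-to-noise over triplicate slides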
[5] = molecular target: Follistatin (Homo sapiens) (UniProt P19883); test: follistatin binders on small-molecule microarrays, primary screen, biochemical, small-molecule microarray, 635/667 nm fluorescence (AID 1132); conditions: FST binding, 635 nm fluorescence, higher = more signal
[6] = molecular target: Fibroblast growth factor 2 (Homo sapiens) (UniProt P09038); test: FGF2 binders on small-molecule microarrays, primary screen, biochemical, small-molecule microarray, 635/667 nm fluorescence (AID 1133); conditions: small-molecule microarray binding, FGF2, fluorescence 635/667; higher = more signal
[7] = mitochondrial membrane potential change in A549 cells, profiling panel, cell-based, JC-1 fluorescence, basal, 24 h, 100 nL (AID 1138); conditions: higher = more signal;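 note: A549 lung adenocarcinoma cells under basal conditions with no added stimulus; test concentration not given here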
Lefty1 = Lefty1 binders on small-molecule microarrays, primary screen, biochemical, small-molecule microarray, 635/667 nm fluorescence (AID 1139); conditions: small-molecule microarray binding, fluorescence 635/667; higher = more signal
[8] = test system: wheat germ agglutinin (Triticum aestivum), Alexa647-labelled; test: wheat germ agglutinin binders on compound microarrays, profiling panel, artefact control for SMM control-protein annotation, biochemical, small-molecule microarray, 635/667 nm fluorescence (AID 1140); conditions: WGA-A647 binding, 635 nm fluorescence, higher = more signal;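 note: score merges 667 nm feature emission with signal to noise over triplicate slides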
[9] = molecular target: Luciferin 4-monooxygenase (Photinus pyralis) (UniProt P08659); test: firefly luciferase enzyme inhibitors, primary screen, biochemical, luminescence, purified enzyme, 2006 set (AID 1141); conditions: SteadyGlo luminescence, 30 min, higher = more signal, called active from +8 up or from −8 down;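 note: cell-free assay with purified firefly luciferase at 100 ng per well in PBS; test concentration not given here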
Sequence of Luciferin 4-monooxygenase (Photinus pyralis) (P08659 whole entry, looked up): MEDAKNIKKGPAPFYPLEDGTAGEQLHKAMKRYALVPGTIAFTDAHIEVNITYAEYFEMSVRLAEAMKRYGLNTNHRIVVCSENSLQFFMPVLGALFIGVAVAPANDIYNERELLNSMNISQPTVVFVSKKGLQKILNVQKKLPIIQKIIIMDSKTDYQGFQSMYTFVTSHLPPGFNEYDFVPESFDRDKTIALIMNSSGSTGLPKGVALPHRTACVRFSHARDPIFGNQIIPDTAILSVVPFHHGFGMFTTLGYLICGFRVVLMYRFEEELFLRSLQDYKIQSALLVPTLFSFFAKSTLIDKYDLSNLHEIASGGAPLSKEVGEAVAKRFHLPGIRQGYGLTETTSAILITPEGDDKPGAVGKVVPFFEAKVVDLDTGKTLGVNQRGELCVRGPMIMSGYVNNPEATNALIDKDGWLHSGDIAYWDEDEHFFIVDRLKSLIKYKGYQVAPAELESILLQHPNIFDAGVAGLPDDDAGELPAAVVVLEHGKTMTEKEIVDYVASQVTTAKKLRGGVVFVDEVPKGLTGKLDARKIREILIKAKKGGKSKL

Sequence of Follistatin (Homo sapiens) (P19883 whole entry, looked up): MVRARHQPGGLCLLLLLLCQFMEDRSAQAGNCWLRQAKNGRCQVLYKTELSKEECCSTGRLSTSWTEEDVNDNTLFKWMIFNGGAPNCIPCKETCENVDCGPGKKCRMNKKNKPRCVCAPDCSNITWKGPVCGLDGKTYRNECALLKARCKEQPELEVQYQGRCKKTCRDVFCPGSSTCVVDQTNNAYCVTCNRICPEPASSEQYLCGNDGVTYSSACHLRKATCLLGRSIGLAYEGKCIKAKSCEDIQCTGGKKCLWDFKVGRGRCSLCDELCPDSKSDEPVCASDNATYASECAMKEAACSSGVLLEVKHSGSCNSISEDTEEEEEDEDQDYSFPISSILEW
Sequence of Focal adhesion kinase 1 (Homo sapiens) (Q05397 whole entry, looked up): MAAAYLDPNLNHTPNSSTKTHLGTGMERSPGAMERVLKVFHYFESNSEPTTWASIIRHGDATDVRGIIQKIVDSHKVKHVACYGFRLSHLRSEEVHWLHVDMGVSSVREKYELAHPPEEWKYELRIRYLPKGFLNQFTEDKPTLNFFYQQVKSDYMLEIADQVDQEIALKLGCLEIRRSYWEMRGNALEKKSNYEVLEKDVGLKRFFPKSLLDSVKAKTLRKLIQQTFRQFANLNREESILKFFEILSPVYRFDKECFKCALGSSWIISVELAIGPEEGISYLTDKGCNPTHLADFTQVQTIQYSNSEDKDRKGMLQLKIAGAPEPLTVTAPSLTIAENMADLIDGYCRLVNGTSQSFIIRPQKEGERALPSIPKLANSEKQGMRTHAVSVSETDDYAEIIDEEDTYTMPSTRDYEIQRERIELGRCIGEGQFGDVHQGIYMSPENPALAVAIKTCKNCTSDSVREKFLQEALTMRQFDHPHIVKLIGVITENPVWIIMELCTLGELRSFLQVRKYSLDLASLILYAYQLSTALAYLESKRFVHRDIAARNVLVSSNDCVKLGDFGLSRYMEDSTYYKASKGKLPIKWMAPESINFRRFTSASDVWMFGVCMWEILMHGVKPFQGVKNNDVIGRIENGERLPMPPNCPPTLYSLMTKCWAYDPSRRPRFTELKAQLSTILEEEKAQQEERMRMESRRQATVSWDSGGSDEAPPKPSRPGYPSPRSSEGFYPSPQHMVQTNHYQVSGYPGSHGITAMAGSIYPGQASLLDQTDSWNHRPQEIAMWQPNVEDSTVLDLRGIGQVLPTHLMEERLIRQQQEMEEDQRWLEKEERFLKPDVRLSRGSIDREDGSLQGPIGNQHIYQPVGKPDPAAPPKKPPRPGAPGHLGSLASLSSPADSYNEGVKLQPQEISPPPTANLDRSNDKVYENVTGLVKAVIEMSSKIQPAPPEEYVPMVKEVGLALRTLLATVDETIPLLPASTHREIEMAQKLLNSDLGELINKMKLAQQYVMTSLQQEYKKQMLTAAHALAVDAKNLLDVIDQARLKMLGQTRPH
Sequence of Fibroblast growth factor 2 (Homo sapiens) (P09038 whole entry, looked up): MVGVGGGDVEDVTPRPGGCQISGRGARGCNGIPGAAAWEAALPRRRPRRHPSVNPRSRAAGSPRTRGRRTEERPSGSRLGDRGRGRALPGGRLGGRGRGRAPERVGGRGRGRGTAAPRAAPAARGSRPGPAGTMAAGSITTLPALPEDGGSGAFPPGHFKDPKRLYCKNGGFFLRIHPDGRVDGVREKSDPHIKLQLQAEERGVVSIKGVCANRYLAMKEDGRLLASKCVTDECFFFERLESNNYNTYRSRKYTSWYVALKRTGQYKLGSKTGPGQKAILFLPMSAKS

SMILES | composite z-score [1] | composite z-score [2] | composite z-score [3] | composite z-score [4] | composite z-score [5] | composite z-score [6] | z-score [7] | composite z-score (Lefty1) | composite z-score [8] | z-score [9]
CN(C)C(=O)[C@@]1(Cc2ccccc2)N=C(c2ccc(OCCCO)cc2)O[C@H]1c1ccccc1 | 2.33 | 1.24 | 0.179 | 0.971 | 0.232 | 0.393 | 0.568 | -0.557 | 1.21 | -0.794 (inactive)
CCOC(=O)C1=C[C@@H](c2ccccc2)N(S(=O)(=O)c2ccc(C)cc2)[C@H]1c1ccc(OC)cc1 | 0.546 | 0.957 | 0.501 | 0.935 | 0.609 | 0.217 | 1.77 | -0.0395 | 1.11 | 1.51 (inactive)
CC(C)NC(=O)[C@@]1(c2ccc([N+](=O)[O-])cc2)CC(=O)N(C2CCCCC2)[C@@H]1c1ccc(CO)cc1 | 2.4 | 1.17 | 0.959 | 0.729 | 1.28 | 0.584 | 0.438 | 1.29 | 0.965 | 1.46 (inactive)
C=CCNC(=O)[C@@H]1[C@H]2C(=O)O[C@H](c3ccccc3)[C@H](c3ccccc3)N2[C@H](c2ccccc2OCCO)[C@@]12C(=O)Nc1ccc(C#CCCO)cc12 | 0.169 | 0.723 | 0.415 | 0.862 | 1.43 | 1.62 | 0.861 | 1.32 | 0.5 | 0.467 (inactive)
CC(C)[Si](C#C[Si](C(C)C)(C(C)C)C(C)C)(O[C@H](c1ccccc1)c1cn(Cc2ccccc2)nn1)C(C)C | 0.259 | 0.733 | 0.23 | 0.436 | 0.532 | 0.2 | 0.238 | 0.635 | 0.212 | 0.87 (inactive)
CCCCC(CC)C(O)C1C=CC2C(=O)N(c3ccccc3)C(=O)C2N1Nc1ccc(C#N)cc1 (stereo not given) | 1.34 | 1.21 | 0.702 | 0.922 | 1.07 | 0.208 | -0.213 | 0.131 | 1.12 | -1.92 (inactive)
C=C(COC)C(=O)CC[C@@H](OC(C)=O)c1cccc(OCCO)c1 | 0.0219 | -1.04 | -0.653 | 0.567 | 1.09 | 1.48 | 0.655 | 0.146 | 0.0226 | -1.76 (inactive)
NCCCCCNC(=O)[C@@H]1C[C@@H]2C(=O)N[C@@H](CCCCN)C(=O)N2[C@@H]1c1ccc(O)cc1 | 1.98 | 1.23 | 0.294 | 0.782 | 1.42 | 1.74 | -0.862 | 1.57 | 1.14 | -0.364 (inactive)
C[N+](C)(C)CCCC[C@@H]1NC(=O)[C@@H]2C[C@H](C(=O)NCCCCCCN)[C@H](c3cccc(OCCO)c3)N2C1=O | 3.26 | 1.16 | 0.866 | 0.841 | 0.976 | 0.5 | 0.197 | 1.16 | 1.11 | -0.583 (inactive)
COCCOC(=O)N1C(=O)[C@@]2(c3cc(C#CC4=CCCCC4)ccc31)[C@H](c1ccccc1OCCO)N1[C@H](c3ccccc3)[C@H](c3ccccc3)OC(=O)[C@H]1[C@@H]2C(=O)NC[C@H](O)c1ccccc1 | 0.705 | 1.14 | 0.303 | 0.882 | 1.36 | 1.52 | -0.701 | 1.46 | 0.658 | -1.04 (inactive)
COC(=O)[C@@H]1N=C(c2ccc(OCCCO)cc2)O[C@@H]1C | 0.217 | 0.0927 | 0.517 | -0.323 | 1.17 | 0.936 | 0.669 | 0.516 | -0.257 | -13.8 (active)
COc1cc(NN2C(C(O)c3ccco3)C=CC3C(=O)N(C)C(=O)C32)cc(OC)c1OC (stereo not given) | 1.04 | 0.388 | -0.422 | 0.127 | -0.0496 | 0.127 | 0.629 | 0.0051 | 0.793 | -0.249 (inactive)
COC(=O)C1(CC(C)C)C=C2C(=C(c3ccccc3)C(=O)C2C)CN1 (stereo not given) | 1.75 | 0.166 | 0.879 | 0.579 | 0.111 | 0.953 | 0.674 | 0.0364 | 0.663 | 0.53 (inactive)
COc1ccc([Si](C)(C)[C@@H]2[C@@H](CC(=O)N3CCC[C@H]3CO)O[C@]3(C(=O)N(Cc4cccc(N5C(=O)COc6ccccc65)c4)c4ccccc43)[C@H]2C)cc1 | 1.43 | 1.21 | 0.438 | 0.711 | 0.821 | 1.22 | -0.522 | 0.984 | 1.15 | -0.23 (inactive)
C=C(C(=O)CC[C@H](OC(=O)c1ccccc1-c1ccccc1C(=O)O)c1cccc(OCCO)c1)C(C)C | 0.0001 | -0.399 | 0.0444 | 0.0591 | 0.319 | 0.85 | -0.697 | 0.485 | 0.36 | -0.373 (inactive)
Cc1ccc(C(C)CC(O)C2C=CC3C(=O)N(c4ccccc4)C(=O)C3N2Nc2ccccc2)o1 (stereo not given) | 0.943 | 1.28 | 0.908 | 0.821 | 1.03 | -0.0968 | -0.592 | -0.0661 | 0.982 | -1.22 (inactive)
COc1ccc([C@H]2OC[C@@H]3C[C@H](Cc4ccccc4)C(=O)N32)cc1 | 0.606 | 0.358 | 0.0039 | 0.179 | 0.416 | 0.511 | 0.239 | 0.374 | 0.582 | -0.0539 (inactive)
C=CCN1Cc2ccccc2[C@@H]2OC(c3ccc(OCCCO)cc3)=N[C@]2(CC=C)C1=O | 2.25 | 1.15 | 0.68 | 0.542 | 1.49 | 1.57 | 2.5 | 1.2 | 0.667 | -1.91 (inactive)
COCCOC(=O)N1C(=O)[C@@]2(c3cc(C#CCCO)ccc31)[C@H](c1ccc(OCCO)cc1)N1[C@H](c3ccccc3)[C@H](c3ccccc3)OC(=O)[C@H]1[C@@H]2C(=O)Nc1nc2ccccc2s1 | 0.872 | 1.15 | 0.479 | 0.817 | 1.32 | 0.759 | -2.37 | 1.41 | 1.13 | -2.18 (inactive)
COC(=O)C/C=C/C[C@]1(O)C(=O)N(C)c2ccccc21 | -0.0221 | 0.243 | 1.03 | -0.0833 | 0.721 | 0.561 | 1.03 | 1.17 | 0.0278 | -1.63 (inactive)
NC(=O)NCC#Cc1ccc2c(c1)[C@]1(C(=O)N2)[C@H](C(=O)N2CCN(c3ncccn3)CC2)[C@H]2C(=O)O[C@H](c3ccccc3)[C@H](c3ccccc3)N2[C@@H]1c1ccc(O)cc1 | 1.43 | 1.14 | 0.244 | 0.768 | 1.37 | 1.3 | -0.982 | 0.36 | 0.542 | -0.598 (inactive)
CCOC(=O)C[C@H]1[C@H](OC(=O)c2ccc(C(=O)c3ccccc3)cc2)[C@@H](NC(=O)CC(C)C)c2cc(OCCCO)ccc2N1C(=O)c1ccccc1 | 0.152 | 1.11 | 0.188 | 0.965 | 0.839 | 0.609 | 1.63 | 1.26 | 0.227 | -0.675 (inactive)
CC[C@@H]1C=C(C(=O)O)[C@H](c2ccccc2)N1S(=O)(=O)c1ccc(C)cc1 | 2.57 | 1.17 | 0.178 | 0.594 | -0.0393 | -0.241 | -0.719 | 0.362 | 1.05 | 1.09 (inactive)
COCCOC(=O)N1C(=O)[C@@]2(c3cc(C#CC4=CCCCC4)ccc31)[C@H](C(=O)Nc1nc3ccccc3s1)[C@H]1C(=O)O[C@H](c3ccccc3)[C@H](c3ccccc3)N1[C@@H]2c1ccc(O)cc1 | 0.174 | 1.21 | 1.38 | 0.362 | 1.39 | 1.7 | -2.1 | 0.869 | 0.529 | -1.5 (inactive)
COc1ccc([Si](C)(C)[C@@H]2[C@@H](CCO)O[C@]3(C(=O)N(Cc4ccccc4)c4ccc(NC(=O)[C@H](C)O)cc43)[C@H]2C)cc1 | 0.888 | 1.21 | 1.04 | 0.851 | 1.2 | 0.462 | -0.955 | 1.29 | 0.417 | 0.265 (inactive)
COC(=O)[C@@]1(Cc2ccc(F)cc2)[C@H]2c3cc(C(=O)N4CCCC4)n(Cc4ccc(C)c(F)c4F)c3C[C@H]2CN1C(=O)c1ccccc1 | 1.39 | 0.821 | 0.572 | 0.511 | -0.115 | -0.132 | -0.494 | -0.605 | 0.921 | -12.5 (active)
CCOC(=O)C[C@H]1[C@H](OC(=O)c2cc3ccccc3oc2=O)[C@@H](NC(=O)c2ccc3ccccc3n2)c2cc(OCCCO)ccc2N1C(=O)Cc1ccc(OC)cc1 | 0.357 | 1.18 | 0.277 | 0.953 | 1.06 | 0.509 | 0.57 | 1.06 | 0.275 | 0.798 (inactive)
COC(=O)[C@]1(CCS(=O)(=O)c2ccccc2)N=C(c2ccc(OCCCO)cc2)O[C@@H]1c1ccccc1N=[N+]=[N-] | 3.54 | 1.27 | 0.263 | 0.906 | 1.39 | 1.75 | -0.447 | 0.387 | 1.09 | -1.32 (inactive)
NC(=O)NCC#Cc1ccc2c(c1)[C@]1(C(=O)N2)[C@H](c2ccccc2OCCO)N2[C@H](c3ccccc3)[C@H](c3ccccc3)OC(=O)[C@H]2[C@@H]1C(=O)O | -0.241 | -0.464 | -0.178 | 0.277 | 0.728 | 0.387 | -0.545 | 0.477 | 0.225 | -0.521 (inactive)
CCOC(=O)[C@@H]1CCCCN1C(=O)C(=O)OC | 0.234 | 0.504 | 0.1 | -0.23 | 0.479 | 0.894 | -0.309 | 1.29 | -0.48 | 0.0296 (inactive)
